Experimental data taken from PubChem BioAssay (NCI).
Values joined by “and” are separate entries in the source; they are usually repeats but may differ in a detail not shown here. Equal values may be shown once. About 83,000 compounds went through this panel and 20% of them were active in at least one assay; those are over-represented in the sample as a whole.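 A percent growth of 40 corresponds to 60% growth inhibition; 0 means no net growth; -100 means all cells died. Active threshold: below 10.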 Active and inactive are the calls of the source.

Key:
Test in all cases: NCI-60 one-dose screen, 48 h (100 = growth as untreated, 0 = no growth, -100 = all killed)
Details in all cases: 10 µM unless noted
T-47D breast = test system: T-47D breast
BT-549 breast = test system: BT-549 breast
MDA-MB-435 melanoma = test system: MDA-MB-435 melanoma
SW-620 colon = test system: SW-620 colon
MCF7 breast = test system: MCF7 breast
HCT-116 colon = test system: HCT-116 colon
HCC-2998 colon = test system: HCC-2998 colon
KM12 colon = test system: KM12 colon

Measured: growth

Cc1ccc2[nH]c(=S)[nH]c(=O)c2c1
inactive: T-47D breast 89% | BT-549 breast 101% | MDA-MB-435 melanoma 101% | SW-620 colon 103% | MCF7 breast 99.8% | HCT-116 colon 101% | HCC-2998 colon 98.2% | KM12 colon 100%

CC1(C)C(N)=Nc2cc(OCCCN3Cc4ccc(OCCc5cn(CC(=O)N6CCC(CCN7CCCC7)CC6)nn5)cc4C3)c(OCC3CC3)cc21
inactive: T-47D breast 92.3% | BT-549 breast 100% | MDA-MB-435 melanoma 102% | SW-620 colon 109% | MCF7 breast 89.3% | HCT-116 colon 103% | HCC-2998 colon 122% | KM12 colon 107%

COc1ccc(/C=C2/C(=O)N=C3N2NC(c2ccccc2)=CN3c2ccccc2)cc1
inactive: T-47D breast 106% | BT-549 breast 96% | MDA-MB-435 melanoma 108% | SW-620 colon 101% | MCF7 breast 99.9% | HCT-116 colon 99.8% | HCC-2998 colon 97.7% | KM12 colon 108%

CCN(CC)CCCN1C(=O)c2c(c(C)c3c(oc4cc(OC)ccc43)c2C)C1=O
active: MCF7 breast -14.7%
inactive: T-47D breast 112% | BT-549 breast 98.8% | MDA-MB-435 melanoma 103% | SW-620 colon 87.3% | HCT-116 colon 74.3% | HCC-2998 colon 98.1% | KM12 colon 96.9%

Clc1ccc2c(c1)N(c1ncnc3ccc(-c4cnc5[nH]ccc5c4)cc13)CC2
inactive: BT-549 breast 20.1% | SW-620 colon 24.5% | HCT-116 colon 16.6% | HCC-2998 colon 43.7% | KM12 colon 19.9%
active: T-47D breast -15% | MDA-MB-435 melanoma -42.1% | MCF7 breast 6.81%

C=C(C)[C@@H]1CC[C@]2(C)[C@H](CC(=O)N[C@H]3[C@@H]4C[C@](C)(C(=O)OC)CC[C@]4(C)CC[C@]32C)[C@@]1(C)CCC#N
inactive: T-47D breast 63.6% | BT-549 breast 72.1% | MDA-MB-435 melanoma 87.8% | SW-620 colon 93% | MCF7 breast 73.8% | HCT-116 colon 72.2% | HCC-2998 colon 100% | KM12 colon 79.6%

C/C(=C(\c1ccc(OCCN2CCOCC2)cc1)c1ccc(OC(=O)C2CCCCC2)cc1)c1ccc(Cl)cc1
inactive: T-47D breast 66.5% | BT-549 breast 91.3% | MDA-MB-435 melanoma 94.4% | SW-620 colon 96.6% | MCF7 breast 79.8% | HCT-116 colon 78.7% | HCC-2998 colon 94.2% | KM12 colon 98.8%

COc1ccc(C(c2cc(OC)c(OC)c(OC)c2)n2ccnc2)cc1O (stereo unspecified)
inactive: T-47D breast 42.6% | SW-620 colon 28.6% | MCF7 breast 18.4% | HCC-2998 colon 25% | KM12 colon 17%
active: BT-549 breast -0.0718% | MDA-MB-435 melanoma -29.5% | HCT-116 colon 6.88%

Cn1cc(-c2csc(-c3c[nH]c4ccc(F)cc34)n2)c2cnccc21
inactive: BT-549 breast 76.6%
active: T-47D breast -65% | MDA-MB-435 melanoma -90.5% | SW-620 colon -86.7% | MCF7 breast -25.1% | HCT-116 colon -89.9% | HCC-2998 colon -54.9% | KM12 colon -11.8%

C=C[C@]1(C)C=C2CC[C@@H]3C(C)(C)C(=O)CC[C@@]3(C)[C@@H]2CC1
inactive: T-47D breast 105% | BT-549 breast 126% | MDA-MB-435 melanoma 101% | SW-620 colon 105% | MCF7 breast 101% | HCT-116 colon 103% | HCC-2998 colon 107% | KM12 colon 98.6%

O=C1OCC2=C1C(c1cccc(C(F)(F)F)c1)c1cc3c(cc1N2CCO)CCC3 (stereo unspecified)
active: MDA-MB-435 melanoma -44.3% | HCT-116 colon 4.17% | KM12 colon 4.92%
inactive: T-47D breast 75% | BT-549 breast 22% | SW-620 colon 24% | MCF7 breast 16.3% | HCC-2998 colon 11.2%

Clc1ccc(CNc2ccc3nc(CCC4CCCCC4)[nH]c3c2)cc1
inactive: T-47D breast 24.3% | BT-549 breast 83.3% | MDA-MB-435 melanoma 66.4% | SW-620 colon 26.2% | MCF7 breast 37.9% | HCT-116 colon 36.2% | KM12 colon 50.7%
active: HCC-2998 colon -57.6%

Clc1cccc(Nc2ncnc3ccc(-c4cncc(-n5cnnn5)c4)cc23)c1
inactive: T-47D breast 44.8% | BT-549 breast 44.9% | MDA-MB-435 melanoma 89.8% | SW-620 colon 96.8% | MCF7 breast 67.7% | HCT-116 colon 38.1% | HCC-2998 colon 93.6% | KM12 colon 91.4%

COc1ccc(-c2csc(NC(=O)CN3CCN(CCO)CC3)n2)cc1NS(=O)(=O)c1cccc2c(N(C)C)cccc12
inactive: T-47D breast 72% | BT-549 breast 82.1% | MDA-MB-435 melanoma 57.3% | SW-620 colon 84.1% | MCF7 breast 59.6% | HCT-116 colon 73.5% | HCC-2998 colon 73.2% | KM12 colon 77.2%

COc1ccc(/C=N/C2=C(C#N)C(c3ccccc3)c3c(ccc4ccccc34)O2)cc1 (stereo unspecified)
active: MDA-MB-435 melanoma -59.2%
inactive: T-47D breast 36.3% | BT-549 breast 35.7% | SW-620 colon 29.4% | MCF7 breast 15.4% | HCT-116 colon 24.8% | HCC-2998 colon 48.8% | KM12 colon 29.1%

Cc1ccc(/C=C2\COc3ccc(O)c(O)c3C2=O)cc1
inactive: MCF7 breast 15.1%
active: T-47D breast -7.19% | BT-549 breast -13.1% | MDA-MB-435 melanoma -24.4% | SW-620 colon -32.4% | HCT-116 colon -22.9% | HCC-2998 colon 9.54% | KM12 colon -19.9%

CCCCCCCCCCCCC[C@H](O)C[C@H](O)[C@H](C)N
inactive: T-47D breast 122% [1.25 µM] | BT-549 breast 107% [1.25 µM] | MDA-MB-435 melanoma 116% [1.25 µM] | SW-620 colon 99.9% [1.25 µM] | MCF7 breast 104% [1.25 µM] | HCT-116 colon 83.1% [1.25 µM] | HCC-2998 colon 26.7% [1.25 µM] | KM12 colon 116% [1.25 µM]

COc1cc(NS(=O)(=O)C(C)C)cc(-c2cc(-c3ccc(N4CCNCC4)cc3)cnc2N)c1
inactive: T-47D breast 81.9% | BT-549 breast 78.4% | MDA-MB-435 melanoma 92.5% | SW-620 colon 82% | MCF7 breast 81.2% | HCT-116 colon 14.2% | HCC-2998 colon 80.5% | KM12 colon 48.3%

O=C(Nc1ccccc1C(=O)N/N=C(\c1ccccc1)c1ccccn1)c1ccccc1
inactive: T-47D breast 13.3% | BT-549 breast 31.3% | MDA-MB-435 melanoma 27.7% | SW-620 colon 29.2% | HCT-116 colon 20.7% | HCC-2998 colon 29.7% | KM12 colon 21.6%
active: MCF7 breast 9.02%

CCC(=C(c1ccc(OCCCN(C)C)cc1)c1ccc(OCCCN(C)C)cc1)c1ccc(Cl)cc1
active: T-47D breast -66.8% | BT-549 breast -92.6% | MDA-MB-435 melanoma -95.5% | SW-620 colon -73.7% | MCF7 breast -79.2% | HCT-116 colon -94% | HCC-2998 colon -80.8% | KM12 colon -78.7%

CN(C)CC1(C)Cc2ccsc2C1O (stereo unspecified)
inactive: T-47D breast 113% and 100% | BT-549 breast 113% and 102% | MDA-MB-435 melanoma 111% and 107% | SW-620 colon 105% and 112% | MCF7 breast 110% and 105% | HCT-116 colon 115% and 104% | HCC-2998 colon 107% and 103% | KM12 colon 116% and 106%

O=C(Nc1ncc(Cc2cccc(C(F)(F)F)c2)s1)c1ccc2c(c1)OCCO2
inactive: T-47D breast 42.5% | BT-549 breast 35.8% | SW-620 colon 37% | MCF7 breast 13.9% | HCT-116 colon 10.9% | HCC-2998 colon 20.3% | KM12 colon 11.1%
active: MDA-MB-435 melanoma 3.47%

c1ccc(-c2cc(-c3cc(-c4ccccc4)on3)no2)cc1
inactive: T-47D breast 85.2% | BT-549 breast 99.4% | MDA-MB-435 melanoma 102% | SW-620 colon 51.5% | MCF7 breast 49.1% | HCT-116 colon 41.8% | HCC-2998 colon 94.2% | KM12 colon 92.8%

[2H]C([2H])([2H])Oc1cccc(/C=C/C(=O)/C=C(/C=C/c2cccc(OC([2H])([2H])[2H])c2OC([2H])([2H])[2H])OB(F)F)c1OC([2H])([2H])[2H]
inactive: T-47D breast 50.6% | BT-549 breast 86.2% | MDA-MB-435 melanoma 57% | SW-620 colon 46.7% | MCF7 breast 26.2% | HCT-116 colon 41.5% | HCC-2998 colon 122% | KM12 colon 92.2%

O=C(CC1(O)C(=O)Nc2ccc(Br)cc21)c1ccc(Cl)cc1 (stereo unspecified)
inactive: T-47D breast 84.4% | BT-549 breast 99.9% | MDA-MB-435 melanoma 109% | SW-620 colon 99% | MCF7 breast 98% | HCT-116 colon 98% | HCC-2998 colon 104% | KM12 colon 99.5%

CN1CCN(CCNC(=O)c2cccc(CN3c4cccc5c4C(=Cc4cccnc43)N(C)C5=O)c2)CC1
inactive: T-47D breast 34.8% | BT-549 breast 57.5% | MDA-MB-435 melanoma 39.8% | SW-620 colon 52.7% | MCF7 breast 16.6% | HCT-116 colon 25.8% | HCC-2998 colon 39.8% | KM12 colon 44.6%

C=CCNC(=O)Cc1c(-c2ccc(OC)cc2)oc2c(OC)c3c(c(OC)c12)OCO3
inactive: T-47D breast 101% | BT-549 breast 100% | MDA-MB-435 melanoma 103% | SW-620 colon 103% | MCF7 breast 83.9% | HCT-116 colon 92.8% | HCC-2998 colon 116% | KM12 colon 96.2%
